# Results published in PubChem BioAssay.
# Tested on: Chordin-like protein 2 (CHRDL2)
# Experiment: compounds binding chordin-like 2 – biochemical, small-molecule microarray, 635 nm fluorescence, primary screen (AID 1126);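 also: printed compound slides probed with Chrdl2 protein at 4 µg/mL for 1 h at 4 C; score merges 667 nm emission intensity with signal to noise over three replicate slides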
# Conditions: fluorescence 635 nm, higher = more signal
row,SMILES,composite z-score
1,C[C@H]1NC(=O)[C@@]23C(=O)N[C@@H](Cc4ccccc4)C2[C@H](C)[C@@]2(C)O[C@H]2C3/C=C/C/C=C\CNC(=O)[C@@H]2CCCN2C1=O (some centres undefined),0.258
2,CCOC(=O)C[C@H]1[C@H](OC(=O)c2ccc(C(=O)c3ccccc3)cc2)[C@@H](NC(=O)c2ccc3ccccc3n2)c2cc(OCCCO)ccc2N1C(=O)c1ccccc1,-0.322
3,CCCC[C@@H]1C[C@H]1[C@@H](NC(=O)c1cccs1)c1ccc(-c2ccccc2)cc1,0.0355
4,COC(=O)[C@@]1(Cc2ccc(OC)cc2)[C@H]2c3cc(C(=O)N4CCCC4)n(Cc4ccc(O)c(OC)c4)c3C[C@H]2CN1C(=O)c1ccccc1,0.114
5,[N-]=[N+]=NCc1ccccc1C[C@]1(C(N)=O)COC(c2ccc(OCCCO)cc2)=N1,-0.846
6,C=C(COC)C(=O)CC[C@@H](OC(C)=O)c1ccc(CO)o1,1.13
7,O=C1c2ccccc2[C@](Cc2ccccc2I)(C(=O)NCCN2CCOCC2)[C@H](c2ccc(CO)cc2)N1Cc1ccccc1Cl,0.202
8,COCCCNC(=O)[C@]1(CCC(=O)OC(C)(C)C)N=C(c2ccc(OCCCO)cc2)O[C@@H]1c1ccccc1CN=[N+]=[N-],0.0091
9,C=CCNC(=O)[C@@H]1[C@H]2C(=O)O[C@H](c3ccccc3)[C@H](c3ccccc3)N2[C@H](c2ccc(OCCO)cc2)[C@@]12C(=O)Nc1ccc(C#CCC(C(=O)OC)C(=O)OC)cc12,0.392
10,COc1cc2c(cc1OC)CN(C(=O)[C@@H]1[C@H]3C(=O)O[C@H](c4ccccc4)[C@H](c4ccccc4)N3[C@H](c3ccccc3OCCO)[C@@]13C(=O)Nc1ccc(C#CCCO)cc13)CC2,0.352
11,C=CCC(OC(C)=O)[C@@H]1[C@@H](N(Cc2cc3ccccc3o2)C(=O)c2cccc3ccccc23)c2cc(OCCCO)ccc2N1C(=O)c1ccc(-c2ccccc2)cc1 (some centres undefined),0.107
12,COC(=O)[C@@]1(Cc2ccc(F)cc2)[C@H]2c3cc(C(=O)N4CCCC4)n(CCCNc4ncc(C(F)(F)F)cc4Cl)c3C[C@H]2CN1C(=O)c1ccccc1,0.197
13,CC(C)N1C(=O)c2ccccc2[C@](C)(C(=O)NCCN2CCOCC2)[C@@H]1c1ccc(CO)cc1,-1.12
14,CC(C)C(=C=CC[C@@H](O)c1ccc(OCCO)cc1)C[C@@H](O)c1ccccn1,1.38
15,CO[C@H]1O[C@H](CO)[C@@H](OC(=O)Nc2ccc(Oc3ccccc3)cc2)[C@H](OC(=O)Nc2ccc3c(c2)OCO3)[C@H]1OC(=O)Nc1ccc2c(c1)OCO2,0.317
16,C=CCOC(=O)[C@H]1[C@@H]2C(=O)O[C@@H](c3ccccc3)[C@@H](c3ccccc3)N2[C@@H](c2ccc(OCCOC(=O)[C@@H]3C[C@@H]4C(=O)N[C@@H](CC(C)C)C(=O)N4[C@@H]3c3ccc(O)cc3)cc2)[C@]12C(=O)Nc1ccccc12,1.25
17,O=C(c1ccccc1)N1C(=O)[C@]2(COC(c3ccc(OCCCO)cc3)=N2)Cc2ccccc21,0.674
18,CCCc1cc2c(n1Cc1cc(F)cc(F)c1)C(C)C1CN(C(=O)c3ccccc3)C(C)(C(=O)OC)C21 (centres undefined),-0.255
19,O=C(c1ccccc1)N1C(=O)[C@@]2(Cc3ccccc31)N=C(c1ccc(OCCCO)cc1)O[C@H]2c1ccccc1,0.897
20,CO[C@H]1O[C@H](CO)[C@@H](OC(=O)Nc2ccccc2)[C@H](OC(=O)Nc2ccccc2)[C@@H]1OC(=O)Nc1ccccc1,0.136
21,COc1ccc(CCNC(=O)[C@@]2(Sc3ccc(C)cc3)CC(=O)N(C3Cc4ccccc4C3)[C@@H]2c2ccc(CO)cc2I)cc1,-0.235
22,CCCCCN1CC=CC23O[C@@H]4C=CCCOC(=O)C4[C@H]2C(=O)N(CCCCCO)[C@@H]3C1=O (some centres undefined),-0.17
23,COc1cc2c(cc1OC)CN(C(=O)[C@H]1[C@@H]3C(=O)O[C@@H](c4ccccc4)[C@@H](c4ccccc4)N3[C@@H](c3ccc(O)cc3)[C@]13C(=O)Nc1ccc(C#CCCO)cc13)CC2,0.077
24,CN1C=C(C(=O)OCCS(C)(=O)=O)C(C(=O)OCCS(C)(=O)=O)=CC(c2ccc(CO)cc2)=CC1C1CC1 (centres undefined),-0.246
25,C=C[C@H](CO[Si](CC)(CC)CC)N(Cc1ccc(OC(C)=O)c(OC)c1)S(=O)(=O)c1ccc(Br)cc1,1.31
26,C[N+](C)(C)CCCCCCNC(=O)[C@@H]1C[C@@H]2C(=O)N[C@@H](Cc3ccccc3)C(=O)N2[C@@H]1c1cccc(OCCO)c1,1.27
27,NC(=O)[C@@H]1[C@H]2C(=O)O[C@H](c3ccccc3)[C@H](c3ccccc3)N2[C@H](c2ccc(O)cc2)[C@@]12C(=O)Nc1ccccc12,-1.73
28,C=C(CCCC)/C(=C/C[C@@H](OC(C)=O)c1ccc(OCCO)cc1)c1cnc2ccccc2c1,0.963

# Biological target: Concanavalin-A (Canavalia ensiformis) (UniProt P02866)
# Experiment: compounds binding concanavalin A lectin – biochemical, small-molecule microarray, Alexa647 label, 635 nm, artefact control for SMM control protein annotation, primary screen (AID 1127);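 also: z combines 667 nm emission intensity with signal-to-noise across three replicate slides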
# Conditions: ConA-A647 binding fluorescence, higher = more signal
# Sequence of Concanavalin-A (Canavalia ensiformis) (P02866 whole entry, looked up): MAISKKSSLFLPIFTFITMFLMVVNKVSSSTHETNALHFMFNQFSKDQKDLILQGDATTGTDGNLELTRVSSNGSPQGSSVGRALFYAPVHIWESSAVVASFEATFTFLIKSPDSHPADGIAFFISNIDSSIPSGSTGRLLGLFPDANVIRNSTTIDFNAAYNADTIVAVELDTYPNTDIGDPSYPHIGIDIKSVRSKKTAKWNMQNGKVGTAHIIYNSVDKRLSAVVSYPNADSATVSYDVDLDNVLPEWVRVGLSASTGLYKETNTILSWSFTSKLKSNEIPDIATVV
row,SMILES,composite z-score
1,CC(C)=CCN[C@H](CO)c1ccccc1,0.0857
2,CCCC#C[Si](O[C@H](CC)c1cn(Cc2cccc(Cl)c2)nn1)(C(C)C)C(C)C,0.7
3,C=CCOC(=O)[C@H]1[C@@H]2C(=O)O[C@@H](c3ccccc3)[C@@H](c3ccccc3)N2[C@@H](c2ccc(OCCOC(=O)[C@H]3C[C@H]4C(=O)N[C@@H](CCCCNC(C)=O)C(=O)N4[C@H]3c3cccc(OCCO)c3)cc2)[C@]12C(=O)Nc1ccccc12,1.15
4,C=C(COC)/C(=C/C[C@@H](OC(=O)c1ccncc1)c1ccc(CO)o1)c1cc(C(=O)OC)ccc1OC,1.14
5,CC(C)C(=C=CC[C@@H](O)c1ccc(OCCO)cc1)C[C@@H](O)COCc1ccccc1,-0.625
6,CCCCCCc1nc(-c2cc(C)c(OC)c(C)c2)cc2c1[Si](C(C)C)(C(C)C)OC2,0.208
7,COc1cc2c(cc1O)C(C1CC1)N(Cc1sc3ccccc3c1Cl)CC2 (centres undefined),0.0387
8,COCCOC(=O)N1C(=O)[C@@]2(c3cc(C#CCC(C(=O)OC)C(=O)OC)ccc31)[C@H](C(=O)N1CCN(c3ncccn3)CC1)[C@H]1C(=O)O[C@H](c3ccccc3)[C@H](c3ccccc3)N1[C@@H]2c1ccccc1OCCO,1.13
9,C[C@H]1NC(=O)[C@@]23C(=O)N[C@@H](Cc4ccccc4)C2[C@H](C)[C@@]2(C)O[C@H]2C3/C=C/C/C=C\CNC(=O)[C@@H]2CCCN2C1=O (some centres undefined),1.13
10,CCOC(=O)C[C@H]1[C@H](OC(=O)c2ccc(C(=O)c3ccccc3)cc2)[C@@H](NC(=O)c2ccc3ccccc3n2)c2cc(OCCCO)ccc2N1C(=O)c1ccccc1,1.12
11,CCCC[C@@H]1C[C@H]1[C@@H](NC(=O)c1cccs1)c1ccc(-c2ccccc2)cc1,0.432
12,COC(=O)[C@@]1(Cc2ccc(OC)cc2)[C@H]2c3cc(C(=O)N4CCCC4)n(Cc4ccc(O)c(OC)c4)c3C[C@H]2CN1C(=O)c1ccccc1,0.988
13,[N-]=[N+]=NCc1ccccc1C[C@]1(C(N)=O)COC(c2ccc(OCCCO)cc2)=N1,0.556
14,C=C(COC)C(=O)CC[C@@H](OC(C)=O)c1ccc(CO)o1,0.0796
15,O=C1c2ccccc2[C@](Cc2ccccc2I)(C(=O)NCCN2CCOCC2)[C@H](c2ccc(CO)cc2)N1Cc1ccccc1Cl,1.17
16,COCCCNC(=O)[C@]1(CCC(=O)OC(C)(C)C)N=C(c2ccc(OCCCO)cc2)O[C@@H]1c1ccccc1CN=[N+]=[N-],1.12

row,SMILES,composite z-score
1,C=CCNC(=O)[C@@H]1[C@H]2C(=O)O[C@H](c3ccccc3)[C@H](c3ccccc3)N2[C@H](c2ccc(OCCO)cc2)[C@@]12C(=O)Nc1ccc(C#CCC(C(=O)OC)C(=O)OC)cc12,1.16
2,COc1cc2c(cc1OC)CN(C(=O)[C@@H]1[C@H]3C(=O)O[C@H](c4ccccc4)[C@H](c4ccccc4)N3[C@H](c3ccccc3OCCO)[C@@]13C(=O)Nc1ccc(C#CCCO)cc13)CC2,1.14
3,C=CCC(OC(C)=O)[C@@H]1[C@@H](N(Cc2cc3ccccc3o2)C(=O)c2cccc3ccccc23)c2cc(OCCCO)ccc2N1C(=O)c1ccc(-c2ccccc2)cc1 (some centres undefined),-0.505
4,COC(=O)[C@@]1(Cc2ccc(F)cc2)[C@H]2c3cc(C(=O)N4CCCC4)n(CCCNc4ncc(C(F)(F)F)cc4Cl)c3C[C@H]2CN1C(=O)c1ccccc1,0.625
5,CC(C)N1C(=O)c2ccccc2[C@](C)(C(=O)NCCN2CCOCC2)[C@@H]1c1ccc(CO)cc1,-0.0721
6,CC(C)C(=C=CC[C@@H](O)c1ccc(OCCO)cc1)C[C@@H](O)c1ccccn1,0.817
7,CO[C@H]1O[C@H](CO)[C@@H](OC(=O)Nc2ccc(Oc3ccccc3)cc2)[C@H](OC(=O)Nc2ccc3c(c2)OCO3)[C@H]1OC(=O)Nc1ccc2c(c1)OCO2,1.12
8,C=CCOC(=O)[C@H]1[C@@H]2C(=O)O[C@@H](c3ccccc3)[C@@H](c3ccccc3)N2[C@@H](c2ccc(OCCOC(=O)[C@@H]3C[C@@H]4C(=O)N[C@@H](CC(C)C)C(=O)N4[C@@H]3c3ccc(O)cc3)cc2)[C@]12C(=O)Nc1ccccc12,1.15
9,O=C(c1ccccc1)N1C(=O)[C@]2(COC(c3ccc(OCCCO)cc3)=N2)Cc2ccccc21,1.16
10,CCCc1cc2c(n1Cc1cc(F)cc(F)c1)C(C)C1CN(C(=O)c3ccccc3)C(C)(C(=O)OC)C21 (centres undefined),1.11
11,O=C(c1ccccc1)N1C(=O)[C@@]2(Cc3ccccc31)N=C(c1ccc(OCCCO)cc1)O[C@H]2c1ccccc1,1.14
12,CO[C@H]1O[C@H](CO)[C@@H](OC(=O)Nc2ccccc2)[C@H](OC(=O)Nc2ccccc2)[C@@H]1OC(=O)Nc1ccccc1,1.12
13,COc1ccc(CCNC(=O)[C@@]2(Sc3ccc(C)cc3)CC(=O)N(C3Cc4ccccc4C3)[C@@H]2c2ccc(CO)cc2I)cc1,-1.26
14,CCCCCN1CC=CC23O[C@@H]4C=CCCOC(=O)C4[C@H]2C(=O)N(CCCCCO)[C@@H]3C1=O (some centres undefined),-0.406
15,COc1cc2c(cc1OC)CN(C(=O)[C@H]1[C@@H]3C(=O)O[C@@H](c4ccccc4)[C@@H](c4ccccc4)N3[C@@H](c3ccc(O)cc3)[C@]13C(=O)Nc1ccc(C#CCCO)cc13)CC2,0.964
